# Experimental data: PubChem BioAssay AID1032 (The Scripps Research Institute Molecular Screening Center, 2008)
# In all, about 200,000 compounds went through this assay and about 670 (0.34%) were called active. Rule as the data show it: active = activation above about 22%; inactive = the rest. The list comes from a sample in which actives are over-represented; it also holds similar structures and randomly drawn compounds.
# Molecular target: Peroxisome proliferator-activated receptor gamma (Homo sapiens) (UniProt P37231)
# Sequence (P37231 whole entry, looked up): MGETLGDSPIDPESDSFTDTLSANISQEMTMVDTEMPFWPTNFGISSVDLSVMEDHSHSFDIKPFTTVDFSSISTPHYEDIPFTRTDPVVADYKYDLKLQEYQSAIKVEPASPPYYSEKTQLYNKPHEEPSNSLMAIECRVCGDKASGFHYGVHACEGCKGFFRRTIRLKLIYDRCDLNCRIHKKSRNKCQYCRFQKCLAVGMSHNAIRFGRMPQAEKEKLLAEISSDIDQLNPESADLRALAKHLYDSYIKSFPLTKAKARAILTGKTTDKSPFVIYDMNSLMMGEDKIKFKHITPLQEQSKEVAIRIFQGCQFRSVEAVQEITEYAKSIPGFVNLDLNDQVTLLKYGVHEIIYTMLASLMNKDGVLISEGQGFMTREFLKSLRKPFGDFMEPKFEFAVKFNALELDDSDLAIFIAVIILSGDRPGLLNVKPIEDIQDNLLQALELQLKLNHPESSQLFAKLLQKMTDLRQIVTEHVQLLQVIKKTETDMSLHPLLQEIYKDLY
# Assay: compounds enhancing SRC-2 coactivator binding to PPARgamma – biochemical, HTS, primary screen (AID 1032);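 also: 0% = vehicle and 100% = reference agonist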
# Settings: PPARgamma LBD-SRC-2 recruitment, at 8 µM, active compounds read high
row,Compound,activation
1,c1ccc(COc2nsnc2N2CCOCC2)cc1,7.85% (inactive)
2,Cc1ccc(-c2nc(C)sc2CC(=O)O)cc1,-0.57% (inactive)
3,O=C(NC(=S)Nc1cc(C(F)(F)F)ccc1N1CCOCC1)c1ccc(-c2cccc(Cl)c2)o1,2.85% (inactive)
4,O=C(OCC1O[C@@H](OC(=O)c2cc(O)c(O)c(O)c2)[C@@H](OC(=O)c2cc(O)c(O)c(O)c2)[C@@H](OC(=O)c2cc(O)c(O)c(O)c2)[C@@H]1OC(=O)c1cc(O)c(O)c(O)c1)c1cc(O)c(O)c(O)c1 (some centres not stated),27.6% (active)
5,COC(=O)c1[nH]c2ccccc2c1NC(=O)CN1CCCc2ccccc21,-0.25% (inactive)
6,COc1ccc(O[C@H]2C=C[C@@H](c3ccccc3)O[C@@H]2CO/N=C/C[C@@H]2C=C[C@H](OC(C)=O)[C@@H](COC(C)=O)O2)cc1,1.19% (inactive)
7,CC1=NNC(=O)C1CCC(=O)N/N=C\c1ccc(Cl)c(Cl)c1 (configuration not stated),6.93% (inactive)
8,Cc1cccc2cc(C#N)c(N3CCCC3)nc12,-7.68% (inactive)
9,CCOC(=O)N1CCN(c2cc(C)c([N+](=O)[O-])cc2F)CC1,-3.32% (inactive)
10,Cc1ccccc1-c1n[nH]c(=S)n1/N=C/c1ccc(-c2ccccc2Br)o1,40.9% (active)
11,N#Cc1ccsc1NC(=O)CN1CCN(S(=O)(=O)c2cc(Cl)ccc2Cl)CC1,0.56% (inactive)
12,COC(=O)Cn1cc(C(=O)c2cccs2)c2ccccc21,25.2% (active)
13,CCOC(=O)/C=c1\s/c(=C\c2ccc(C#N)cc2)c(=O)n1CC(=O)Nc1cccc(C)c1C,2.46% (inactive)
14,C=CCNC(=O)CSc1nc2sc(C)c(C)c2c(=O)[nH]1,6.77% (inactive)
15,O=C(CS(=O)(=O)c1ccccc1)Nc1ccc(S(=O)(=O)Nc2ccccn2)cc1,-6.08% (inactive)
16,CCOC(=O)c1[nH]ncc1CN1CCCC(C(=O)c2ccc(OC)cc2C)C1 (configuration not stated),-2.32% (inactive)
17,OCC1(CCc2ccccc2)CCN(Cc2ccc3nsnc3c2)CC1,39.5% (active)
18,COCCn1c(SCC(=O)Nc2ccc3c(c2)CCC3)nc2ccccc2c1=O,-3.24% (inactive)
19,CC(C(=O)N=Nc1c(O)n(C)c2ccc(Br)cc12)n1cnc2ccccc2c1=O (configuration not stated),2.86% (inactive)
20,O=C(Nn1cnnc1)c1ccc([N+](=O)[O-])cc1,8.86% (inactive)
21,CC(=O)c1sc2nc(SCC(=O)N3CCCCC3)[nH]c(=O)c2c1C,27.8% (active)
22,CCC(C)(C)NC(=O)c1cc([N+](=O)[O-])ccc1N1CCCCC1,0.23% (inactive)
23,Cc1n[nH]c(=S)n1/N=C/c1ccc(Br)o1,6.61% (inactive)

row,Compound,activation
1,CCCOc1ccc(C2C(C(=O)c3ccc(C)o3)=C(O)C(=O)N2CCCn2ccnc2)cc1 (configuration not stated),22.1% (active)
2,O=C(/C=C/c1ccc(Cl)cc1Cl)NCc1ccco1,-0.42% (inactive)
3,CCc1c(-c2ccccc2)nc(N)c(C#N)c1-c1cccs1,23.2% (active)
4,Cc1ccc(NC(=O)CCOc2ccccc2)cc1S(=O)(=O)Nc1ccccc1Cl,3.41% (inactive)
5,CC(=O)Nc1ccc(S(=O)(=O)NC(C)C(=O)OCC(=O)NC2CCCC2)cc1 (configuration not stated),-3.44% (inactive)
6,O=C(Nc1ccc(Cl)cc1)C1c2cccc[n+]2CC(=O)N1Cc1ccc2c(c1)OCO2 (configuration not stated),-2.95% (inactive)
7,Cc1cccc(-c2ncc(CN3CCC(CO)(CCCc4ccccc4)CC3)cn2)c1,5% (inactive)
8,CSc1ccccc1C(=O)NCc1ccccc1,-5.42% (inactive)
9,NC(=O)COc1ccc(C23CC4CC(CC(C4)C2)C3)cc1,13.6% (inactive)
10,Cc1ccccc1Cn1nc(C)c(NC(=O)C(F)(F)F)c1C,-0.15% (inactive)
11,Cc1cccc(OCc2nnc(SCC(=O)N3CCN(C(=O)c4ccco4)CC3)n2C)c1C,4.26% (inactive)
12,O=C(/C=C/Nc1ccccc1OC(F)(F)F)C(F)(F)F,1.89% (inactive)
13,Cc1cc(C)c2nc(N3CCCC3)c(C#N)cc2c1,1.23% (inactive)
14,O=C(N/N=C/c1ccc2c(c1)OCO2)C(=O)N1CCCC1,-5.72% (inactive)
15,Cc1ccc(NC(=S)N(CCCN2CCC(C)CC2)Cc2ccco2)cc1,-0.03% (inactive)
16,CCN(CC)CCCNC(=O)CCc1ccccc1,9.5% (inactive)
17,O=C(Oc1ccccc1)Oc1ccc2c(c1)oc(=O)c1ccccc12,48.7% (active)
18,Cc1ccc(CNC(=O)CC2Sc3ccccc3NC2=O)cc1 (configuration not stated),0.66% (inactive)
19,COc1cc(C(=S)N2CCOCC2)ccc1O,5.98% (inactive)
20,CN(C)CCOc1ccc(Cl)cc1C(C)(C)C,3.96% (inactive)
21,CC(=O)NC(Cc1ccc(F)c(F)c1)C(=O)NC1CCN(C(=O)c2ccc(C)cc2)CC1 (configuration not stated),-0.89% (inactive)
22,COc1cc(C2C(C(=O)c3ccc(C)o3)=C(O)C(=O)N2Cc2cccnc2)ccc1O (configuration not stated),-1.47% (inactive)
23,CC(CC(=O)Nc1ccccc1)n1ccnc1 (configuration not stated),8.08% (inactive)

row,Compound,activation
1,O=C(Oc1cccc(O)c1)C1CCCCC1,1.13% (inactive)
2,Cc1ccc(NC(=O)c2ccc(S(=O)(=O)NCC3CCCO3)cc2)cc1C (configuration not stated),-6.15% (inactive)
3,O=C(C1CCCO1)N1CCN(C(=S)Nc2cccc(Cl)c2)CC1 (configuration not stated),-4.23% (inactive)
4,CCN(/N=C/c1ccc(N(C)C)cc1)c1nc2ccccc2[nH]1,23% (active)
5,CN1CCC(=NNC(=O)CN(c2cccc(Cl)c2)S(C)(=O)=O)CC1,10.8% (inactive)
6,Cc1nc(-c2ccccc2)sc1C(=O)/C=C/c1ccccc1,13.4% (inactive)
7,CN1CCN(C(c2cc3cc4c(cc3[nH]c2=O)OCCO4)c2nnnn2C2CCCC2)CC1 (configuration not stated),4.65% (inactive)
8,C=CCC(C(=O)c1ccccc1)[N+](C)(C)CC=C (configuration not stated),1.14% (inactive)
9,COc1cccc(NCCC(=O)c2cccc([N+](=O)[O-])c2)c1,7.36% (inactive)
10,O=C(Nc1ccc2cn[nH]c2c1)c1ccc(S(=O)(=O)N2CCOCC2)cc1,3.19% (inactive)
11,COc1ccc(/C(O)=C2/C(=O)C(=O)N(c3nc(C)c(C)s3)C2c2ccco2)cc1 (configuration not stated),22.7% (active)
12,CCc1ccc(NC(=O)C(C)OC(=O)/C=C/c2cccc([N+](=O)[O-])c2)cc1 (configuration not stated),2.51% (inactive)
13,O=C(CSc1c2c(nc3ccc(Cl)cc13)CCCC2)NCc1ccco1,30.9% (active)
14,CCOC(=O)C1CCN(C(=O)Cn2cc(C#N)c3ccccc32)CC1,3.64% (inactive)
15,CC(C)CN1CCNC(=O)C1CC(=O)N(C)CC1CCOCC1 (configuration not stated),-4.08% (inactive)
16,COc1ccc(Cl)cc1C(=O)NCc1cn(C)nc1C,8.12% (inactive)
17,CCC(CC)C(=O)Nc1ccc(S(=O)(=O)Nc2nccs2)cc1,-6.57% (inactive)
18,CN(C)c1ccc(/C=N/N(Cc2ccccc2)c2ccccc2)cc1,11.9% (inactive)
19,Cc1ccc2nc(-c3cccc(Br)c3)cc(C(=O)Nn3cnnc3)c2c1,-0.43% (inactive)
20,Cc1cccc2cc(CN(Cc3ccc4c(c3)OCO4)Cc3nnnn3C3CCCC3)c(=O)[nH]c12,27.4% (active)
21,CC(=O)c1cccc(CN2CCC(CO)(Cc3ccccc3)CC2)c1,4.63% (inactive)
22,CC(=O)Nc1ccc(Nc2c([N+](=O)[O-])cc(S(C)(=O)=O)cc2[N+](=O)[O-])cc1,6.76% (inactive)
23,O=C1CN(C(=O)CN2C(=O)NC3(CCCCC3)C2=O)c2ccccc2N1,-3.02% (inactive)

row,Compound,activation
1,CCOC(=O)c1c(NC(=O)CNC2CCCc3ccccc32)sc(C(N)=O)c1C (configuration not stated),19.8% (inactive)
2,COCCNC(=O)Cn1cc(C(=O)c2cccs2)c2ccccc21,-7.11% (inactive)
3,CSc1nc(N)c(C#N)c(-c2ccccc2Cl)c1C#N,-6.37% (inactive)
4,CCN(CC)N=Nc1cccc(NC(C)=O)c1,6.74% (inactive)
5,COc1ccc(/C(O)=C2\C(=O)C(=O)N(Cc3ccco3)C2c2ccc(OC)cc2OC)cc1 (configuration not stated),3.94% (inactive)
6,COCCN(C(=O)CCC(=O)Nc1nccs1)C(C(=O)NC(C)(C)C)c1ccc(Cl)cc1 (configuration not stated),5.4% (inactive)
7,Cc1nccn1CCC1CCCCN1C(=O)CCc1nnc(-c2ccsc2)o1 (configuration not stated),-4.68% (inactive)
8,CCC(=O)OCCNc1nc(-c2ccccc2)nc2ccccc12,0.25% (inactive)
9,Cc1ccc(-n2[nH]c(C)c(/C=N/N3C(=O)c4cccc5cccc(c45)C3=O)c2=O)cc1,6.04% (inactive)
10,N#Cc1ccc(-c2ccc(Cl)cc2)nc1Oc1ccc(F)cc1,322% (active)
11,NC(=O)CSc1oc(-c2cccs2)nc1S(=O)(=O)c1ccccc1,36.9% (active)
12,CS(=O)(=O)N1CCc2cc(C(=O)Nc3ccccc3)ccc21,-4.48% (inactive)
13,O=C(c1nnc(-c2ccc(Cl)cc2)o1)C1CCCC1,5.05% (inactive)
14,CC1CCN(C(=S)NC2CC3CCC2C3)CC1 (configuration not stated),-1.7% (inactive)
15,Cn1c(CO)cnc1SCc1ccccc1,5.35% (inactive)
16,O=C(CSc1ccsc1[N+](=O)[O-])N1CCCCC1,22% (active)
17,O=C(Cc1ccc(Br)cc1)N1CCN(c2ccccn2)CC1,4.3% (inactive)
18,Oc1ccccc1N1CCN(C(=S)NCc2ccccc2)CC1,6.1% (inactive)
19,CCc1cccc(OC2OC(CO)C(O)C(O)C2NC(C)=O)c1 (configuration not stated),9.45% (inactive)
20,Cc1nc2ccccc2n1CC(=O)N/N=C/c1cccnc1,2.27% (inactive)
21,CN(C)c1ccnc(Oc2ccc(F)cc2)c1C#N,7.04% (inactive)
22,NS(=O)(=O)c1ccc(CCNC(=S)Nc2ccc(S(N)(=O)=O)cc2)cc1,4.85% (inactive)
23,COc1ccc(C(=O)Nc2ccc3nc(N4CCCCC4)cc(C)c3c2)cc1OC,4.19% (inactive)
